Data reported in PubChem BioAssay AID1851 (National Center for Advancing Translational Sciences (NCATS), 2009).
The campaign covered roughly 16,000 compounds. About 5,100 (32%) were called active. About 25% were inconclusive and are not listed. This is one part of the list. Unmarked numbers belong to inactive results. Calls follow the shape of the dose curve; as a rule, active = well fitted curve in the direction sought with a large enough effect; inconclusive = small, poorly fitted or top-dose-only effect, or effect the other way; inactive = no such curve, though single readings can be large or run the other way.

Each compound was assayed against Cytochrome P450 3A4 (Homo sapiens) (UniProt P08684) (assay: Cytochrome panel assay with activity outcomes). Details: recombinant CYP, pro-luciferin dealkylation, luminescence, p450-cyp3a4; series mostly up to 57.1 µM.
% is scaled to controls: 0 for no effect and ±100 for the full control effect.

Cytochrome P450 3A4 (Homo sapiens), sequence (P08684 whole entry, looked up): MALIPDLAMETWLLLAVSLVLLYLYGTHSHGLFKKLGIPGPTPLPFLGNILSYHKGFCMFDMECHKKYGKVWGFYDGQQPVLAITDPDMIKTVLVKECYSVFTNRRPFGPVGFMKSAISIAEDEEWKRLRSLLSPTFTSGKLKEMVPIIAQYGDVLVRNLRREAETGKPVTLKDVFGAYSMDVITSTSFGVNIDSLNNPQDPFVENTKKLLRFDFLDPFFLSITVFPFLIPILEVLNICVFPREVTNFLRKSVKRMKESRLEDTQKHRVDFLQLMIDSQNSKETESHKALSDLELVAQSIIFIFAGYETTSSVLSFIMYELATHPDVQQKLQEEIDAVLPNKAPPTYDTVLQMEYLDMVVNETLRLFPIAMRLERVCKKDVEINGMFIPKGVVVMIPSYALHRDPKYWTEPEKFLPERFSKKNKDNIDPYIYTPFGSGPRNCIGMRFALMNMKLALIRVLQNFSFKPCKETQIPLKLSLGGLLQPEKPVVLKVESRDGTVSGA

Question: How did the activity, negative = inhibition turn out when `C[C@@]12CCC(=O)C=C1CC[C@@H]1[C@@H]2[C@H](O)C[C@]2(C)[C@@H]1CC[C@]2(O)C(=O)CO` was run?
Answer: Its activity, negative = inhibition is -8.94% [at 25.6 µM].

Question: For `Cc1nn(CC(=O)NCCN2CCOCC2)c(C)c1[N+](=O)[O-]`, which AC50 is on record?
Answer: The AC50 was “inactive”.

Question: Which AC50 does the source give for `COc1ccc(CNc2ncnc3ccc(-c4ccccc4OC)cc23)c(OC)c1` here?
Answer: Its AC50 is 2 µM (active).

Question: Which AC50 does the source give for `O=C(Nc1ccccc1)c1cc(-c2ccccc2Cl)no1` here?
Answer: The AC50 was “inactive”.

Question: `COc1cc(OC)c(NC(=S)Nc2cccc(C(C)=O)c2)cc1Cl` was tested. Which AC50 did it give?
Answer: Its AC50 is 5.01 µM (active).

Question: For `COc1ccc(C2(CNC(=O)/C=C/c3ccco3)CCCC2)cc1OC`, which AC50 is on record?
Answer: The AC50 was 3.55 µM (active).

Question: With `COc1ccc(-c2nnc(SCc3cccc(C)c3)n2N)cc1` as the compound, how does the AC50 read?
Answer: The AC50 was 10 µM (active).

Question: How did the AC50 turn out when `COc1ccc(COc2ccsc2C(=O)Nc2ccc(Cl)c(Cl)c2)cc1` was run?
Answer: The AC50 was 7.08 µM (active).

Question: How did the AC50 turn out when `Cc1c(NC(C)C)c(=O)n(-c2ccccc2)n1C` was run?
Answer: The AC50 was “inactive”.

Question: How did the activity, negative = inhibition turn out when `Oc1c(CN2CCN(c3ccccc3)CC2)cc(Br)c2cccnc12` was run?
Answer: Its activity, negative = inhibition is 0.931% [at 11.4 µM].

Question: With `O=C(O)c1ccccc1C(=O)NCc1ccc(F)cc1` as the compound, how does the AC50 read?
Answer: The AC50 was “inactive”.

Question: For `CC(C)CN1CCC2(CC1)CCN(C(=O)c1cccn1C)CC2`, which AC50 is on record?
Answer: The AC50 was “inactive”.

Question: With `O=C(O)C1CCCN1C(=O)OCc1ccccc1` (stereo unspecified) as the compound, how does the AC50 read?
Answer: The AC50 was “inactive”.

Question: Which activity, negative = inhibition does the source give for `N=C(N)SCc1nc2ccccc2c(=O)n1-c1ccccc1Cl` here?
Answer: Its activity, negative = inhibition is -15.4% [at 2.29 µM].

Question: `CCOCCCN1C(=O)CN(C2CCCCC2)C(=O)C1c1ccc(OCC)c(OC)c1` (stereo unspecified) was tested. Which AC50 did it give?
Answer: The AC50 was 12.6 µM (active).

Question: `COc1cccc(Cn2c(=O)cnc3cnc(Oc4cccc(Cl)c4)nc32)c1` was tested. Which AC50 did it give?
Answer: Its AC50 is 5.01 µM (active).

Question: For `O=C(O)[C@H]1CCCC[C@@H]1c1c2ccc(=O)c(O)c-2oc2c(O)c(O)ccc12`, which activity, negative = inhibition is on record?
Answer: Its activity, negative = inhibition is -5.27% [at 11.4 µM].

Question: Which AC50 does the source give for `COc1ccc(NC(=O)C2(c3ccc(NC(=O)c4ccc(C)cc4)cc3)CCCC2)cc1` here?
Answer: Its AC50 is “inactive”.

Question: `C=CCSc1nc2ccccc2n1C(=O)/C=C/c1cc(OC)c(OC)c(OC)c1` was tested. Which AC50 did it give?
Answer: The AC50 was 7.94 µM (active).

Question: `CCN1C(=O)C2(SC(NC(C)=O)=NN2C(C)=O)c2cc(C)ccc21` (stereo unspecified) was tested. Which AC50 did it give?
Answer: Its AC50 is “inactive”.

Question: `Cc1ccc(C)c(NC(=O)Cn2nnc(C(=O)Nc3c(C)cccc3C)c2N)c1` was tested. Which AC50 did it give?
Answer: The AC50 was 12.6 µM (active).

Question: `COC(=O)[C@@]1(Cc2ccc(OC)cc2)[C@H]2c3cc(C(=O)N4CCCC4)n(CCn4cc([N+](=O)[O-])nc4C)c3C[C@H]2CN1C(=O)c1ccccc1` was tested. Which AC50 did it give?
Answer: The AC50 was 3.98 µM (active).

Question: How did the AC50 turn out when `C=CCC(C(=O)OC)(C(=O)OC)c1ccc([N+](=O)[O-])cn1` was run?
Answer: Its AC50 is “inactive”.

Question: With `CO/N=C(/C)CCC(=O)OC[C@@H]1O[C@H](C#Cc2ccccc2)C=C[C@@H]1Oc1ccc(C)cc1` as the compound, how does the AC50 read?
Answer: The AC50 was 3.98 µM (active).

Question: With `Cc1ccc2nc(N/N=C/c3ccccc3C#N)nc(-c3ccccc3)c2c1` as the compound, how does the AC50 read?
Answer: The AC50 was 7.94 µM (active).

Question: For `FC(F)(F)c1ccccc1-c1cc(NCCN2CCOCC2)ncn1`, which AC50 is on record?
Answer: Its AC50 is “inactive”.

Question: How did the AC50 turn out when `N[C@](CC1c2ccccc2Oc2ccccc21)(C(=O)O)[C@@H]1C[C@@H]1C(=O)O` was run?
Answer: Its AC50 is “inactive”.
